# PubChem BioAssay AID504423 (Broad Institute, 2011)
# “And” between values parts separate entries of the source, which are not always exact repeats. Equal values may be shown once. The campaign covered roughly 340,000 compounds. About 260 (0.076%) were called active. What follows is part of a selection rich in actives, with near analogues and random picks from the rest. Values without a mark were called inactive.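 Rule for the calls: active = highest replicate inhibition at or above 60% at 9 µM, even if other replicates fall short; inactive = all replicates below 60% inhibition.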
# Tested on: Kaposi's sarcoma herpesvirus LANA C-terminal domain (residues 932-1162) DNA binding
# Test: blockers of LANA C-terminal domain DNA interaction – biochemical, fluorescence polarization, FAM-LBS DNA, MBP-C-LANA, single point, primary screen (AID 504423);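 note: 0% = neutral control wells and 100% = 4 µM acridine orange control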
# Conditions: at 9 µM, active compounds read high
row,SMILES,inhibition
1,N=C1c2ccccc2-c2ccccc21,1.95%
2,O=S(=O)(c1ccc(-c2ccccc2)cc1)N1CCCC1,1.28%
3,Cc1cc(Br)ccc1NC(=O)CN(C)C(=O)CN1C(=O)NC2(CCCC2)C1=O,0.321%
4,CCOC(=O)C(C)N(c1ccccc1Cl)S(C)(=O)=O (configuration not stated),1.82%
5,Cc1cc(C#N)c(SCC(N)=O)nc1-c1ccc(F)cc1,-0.398%
6,CCC(CC)c1nnc(NC(=O)C2CCN(C(=O)c3ccco3)CC2)s1,0.307%
7,CC(C)Cn1c(=O)c2ccccc2n2c(CCC(=O)NCc3ccccn3)nnc12,-0.283%
8,CCCN(CC(=O)Nc1ccc(OC)c(OC)c1)CC(=O)Nc1ccc(F)c(F)c1F,3.86%
9,COc1cccc2c1CCC(NC(C)=O)C2=O (configuration not stated),-1.29%
10,c1ccc(CNc2ncnc3[nH]ncc23)cc1,-0.81%
11,O=C1COc2ccc(C(=O)COC(=O)c3cccnc3Cl)cc2N1,4.34%
12,C=CCNc1nc(Nc2ccc(Cl)cc2)nc(OC)n1,-0.456%
13,CN(CCOc1ccc(CC2SC(=O)NC2=O)cc1)c1ccccn1 (configuration not stated),14.3% and -2.59%
14,Cc1ccc(C)c(-n2ccnc2SCC(N)=O)c1,-0.0657%
15,CC(Oc1cccc(Cl)c1)C(=O)NC1CC(C)(C)NC(C)(C)C1 (configuration not stated),-1.58%
16,CCN1C[C@@H]2[C@@H]3C(=O)N(C)C(=O)[C@@H]3[C@](C)(C1=O)N2C(=O)c1ccccc1,-2.13%
17,CN1C(c2ccc(F)cc2)=CS/C1=C(/C#N)c1nnc2n1-c1ccccc1SC2,1.32%
18,O=C(CN1CCSCC1)N/N=C/c1ccc(F)cc1F,-0.674%
19,Cc1cc(NC(=O)/C=C/C(=O)N(c2ccccc2C)C(C(=O)NC2CCCC2)c2ccc(F)cc2)no1 (configuration not stated),0.894%

row,SMILES,inhibition
1,O=C(Cc1ccc(S(=O)(=O)N2CCOCC2)s1)Nc1ccc(Br)c(C(F)(F)F)c1,-0.373%
2,CCCCNS(=O)(=O)c1ccc(S(=O)(=O)n2cnc3ccccc32)cc1,0.219%
3,CSc1nc(-c2ccccc2)nc(C(Cl)Cl)n1,1.16%
4,CSc1ccc(S(=O)(=O)NCC(=O)OCC(=O)NC2(C#N)CCCCC2)cc1[N+](=O)[O-],-0.312%
5,CC(=O)Nc1ccc(SCC(=O)Nc2ccccc2Oc2ccccc2)cc1,1.36%
6,O=C1OC(Oc2ccc(Br)cc2)(c2ccccc2)c2ccccc21 (configuration not stated),-1.96%
7,COc1cccc(-c2nc3n(n2)C(c2ccccc2Cl)C(C(N)=O)=C(C)N3)c1 (configuration not stated),-1.68%
8,CCOC(=O)C1CCN(C(=O)Cn2nc(C)c3c(C)n(-c4ccccc4)nc3c2=O)CC1,-0.173%
9,COc1ccc(/C(=N\O)c2nccc3cc(OC)c(OC)cc23)cc1OC,0.0523%
10,c1ccc(-n2cccc2)c(N2CCCCC2)c1,1.68%
11,CCOc1ccc(N(CC)S(=O)(=O)c2cccc3nsnc23)cc1,3.87%
12,Oc1ccc2ccc3cccc[n+]3c2c1,141% (active)
13,CCCOc1ccc(Cc2c(O)nc(N)[nH]c2=O)cc1C,3.16%
14,O=C(NCCCc1ccccc1)C(=O)c1c[nH]c2ccccc12,1.71%
15,CCCCCNC(=O)C1c2ccccc2Oc2ccccc21,-0.323%
16,COc1ccc(Cc2nnc(SCC(=O)c3cccc([N+](=O)[O-])c3)n2C)cc1,0.228%
17,O=C1Nc2cc(C(=O)N3CCC(N4CCCCC4)CC3)ccc2S/C1=C\c1ccccc1,-4.28%
18,CC(=O)c1nnn(-c2ccc(Cl)cc2C#N)c1C,-3.28%
